Calls of active or inactive are those of the source. The calls were made as follows: active = hit-call score of the fitted dose curve at least 0.9, where 1 is the maximum; inactive = score below 0.9.
target: Transcription factor E2F1 (Homo sapiens) (UniProt Q01094); assay: ATG_E2F_CIS: Attagene CIS-FACTORIAL HepG2 Assay for human E2F Transcription Factor 1 (AID 2282935); conditions: HepG2 Attagene cis-reporter, E2F reporter RNA transcripts; actives raise or lower the signal
Method: ATG_CIS is a cell-based, multiplexed-readout assay that uses HepG2, a human liver cell line, with measurements taken at 24 hours after chemical dosing in a 24-well plate.ATG_E2F_CIS is one of 52 assay component(s) measured or calculated from the ATG_CIS assay. It is designed to make measurements of mRNA induction, a form of inducible reporter, as detected with fluorescence intensity signals by Reverse transcription polymerase chain reaction (RT-PCR) and Capillary electrophoresis technology.Data from the assay component ATG_E2F_CIS was analyzed into 1 assay endpoint. This assay endpoint, ATG_E2F_CIS, was analyzed with bidirectional fitting relative to DMSO as the negative control and baseline of activity. Using a type of inducible reporter, measures of mRNA for gain or loss-of-signal activity can be used to understand the reporter gene at the transcription factor-level as they relate to the gene E2F1. Furthermore, this assay endpoint can be referred to as a primary readout, because this assay has produced multiple assay endpoints where this one serves a reporter gene function. To generalize the intended target to other relatable targets, this assay endpoint is annotated to the dna binding intended target family, where the subfamily is E2F transcription factor.
Human liver HepG2 cells are transiently transfected with multiple reporter transcription units (MRTUs) in 6-well plates using FuGene 6 reagent (Roche; 3 ml FuGene/1 mg DNA). The MRTU constructs are regulated by a cis-regulating element (promoter). […] A major difference between the CIS and TRANS system is that in CIS activities of endogenous TFs are measured, whereas the TRANS assay evaluates changes in activities of exogenous, chimeric NR-Gal4 proteins. […] At the end of 24 hour incubation, total RNA was isolated using TriZol reagent (Invitrogen). The isolated RNA is then reverse-transcribed using oligo(dT) primer and Mo-MLV reverse transcriptase (Invitrogen) with DNAse I (Ambion) treatment for 30 min. The one-tenth of the produced cDNA was amplified by PCR using Taq DNA polymerase (Invitrogen) and two reporter sequence-specific primers. The PCR products were fluorescently labeled by primer extension with 6-arboxyfluorescein (6-FAM) 5'-labeled reporter sequence-specific primer (2 min at 95 C, 20 s at 68 C and 10 min at 72 C) and these products were digested with 5U of HpaI (New England Biolabs) for 2h at 37 C. The fragments were purified using Qiaquick PCR columns (Qiagen), analyzed on an ABI 3130xL genetic analyzer (Applied Biosystems) with peak positions identified by using a set of X-rhodamine (ROX)-labeled MapMarker1000 molecular weight standards (BioVentures). The raw capillary electrophoresis data was processed using Attagraph software (Attagene).

Transcription factor E2F1 (Homo sapiens), sequence (Q01094 whole entry, looked up): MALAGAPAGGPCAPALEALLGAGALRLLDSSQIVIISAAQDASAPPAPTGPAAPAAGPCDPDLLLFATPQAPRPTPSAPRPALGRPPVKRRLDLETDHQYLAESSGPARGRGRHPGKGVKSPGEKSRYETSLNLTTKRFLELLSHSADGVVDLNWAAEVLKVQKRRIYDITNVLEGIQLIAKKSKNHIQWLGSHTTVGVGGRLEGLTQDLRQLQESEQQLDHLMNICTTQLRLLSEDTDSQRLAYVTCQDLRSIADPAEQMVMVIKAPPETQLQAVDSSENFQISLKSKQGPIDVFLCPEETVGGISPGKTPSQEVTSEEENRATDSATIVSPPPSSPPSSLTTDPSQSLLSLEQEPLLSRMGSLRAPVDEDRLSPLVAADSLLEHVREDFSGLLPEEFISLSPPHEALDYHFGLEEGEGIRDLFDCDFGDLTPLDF

outcome, inactive:
CN(C)c1ccc(C(c2ccccc2)c2ccc(N(C)C)cc2)cc1, C1=CCC=C1, Nc1nnc(-c2ccc([N+](=O)[O-])o2)o1, CCC(C)(CCC(C)C)C(=O)O (stereo not given), C=C(C)C(=O)OCC1CCCO1 (stereo not given), CCCCCCCCCCC1CO1 (stereo not given), O=C(O)c1cc(Cl)cc(Cl)c1O, O=C1NC(=O)[C@@H]2CC=CC[C@H]12, COc1ccccc1OCC(O)CO (stereo not given), CC(=O)OC(C)(C)Cc1ccccc1, CO[Si](CCCNCCN)(OC)OC, CC(C)(C)NC(=O)[C@@H]1CN(Cc2cccnc2)CCN1C[C@@H](O)C[C@@H](Cc1ccccc1)C(=O)N[C@H]1c2ccccc2C[C@H]1O, NC(=O)c1ccc(N)cc1, CC(C)=CCOC(=O)c1ccccc1, NC(=O)c1ccc([N+](=O)[O-])cc1Cl, COc1c2occc2cc2ccc(=O)oc12, CC(O)(P(=O)(O)O)P(=O)(O)O, CCC(C)=NO, CN1CCCC1, CC[N+](CC)(CC(=O)Nc1c(C)cccc1C)Cc1ccccc1, CC[N+](CC)(CC(=O)Nc1c(C)cccc1C)Cc1ccccc1 (tested in a mixture with another compound), CCOC(=O)c1ccccc1, CCC(C)C1N=C(C)C(C)S1 (stereo not given), C=CC(C)(CCC=C(C)C)OC(=O)c1ccccc1 (stereo not given), O=C(O)c1nc(Cl)c(Cl)c(Cl)c1Cl, Cc1ccccc1S(=O)(=O)O, C=CN1CCCCCC1=O, CCCCCCOC(=O)CCCCCCCC(=O)OCCCCCC, CN(C)N=Nc1ccccc1, CC=CC(=O)O, COC(OC)C(C)c1ccccc1 (stereo not given), F[B-](F)(F)F, CC1=CCCC(C)(C)C12CCC(C)O2 (stereo not given), O=[N+]([O-])c1ccc2nc[nH]c2c1, O=C1NC(=O)C2CC=CCC12 (stereo not given), C[C@H]1C[C@H]2[C@@H]3CCC4=CC(=O)C=C[C@]4(C)[C@@]3(F)[C@@H](O)C[C@]2(C)[C@@]1(O)C(=O)CO, c1ccc2c(c1)Oc1ccccc1S2, CC1=C(CC(=O)O)c2cc(F)ccc2/C1=C\c1ccc(S(C)=O)cc1 (stereo not given), Cc1cc2nc3c(=O)[nH]c(=O)nc-3n(C[C@H](O)[C@H](O)[C@H](O)CO)c2cc1C, O=C1CCCCCCCCCCCCCC1

Source: PubChem BioAssay (EPA / NIEHS)
